Source: PubChem
Sfp PPTase inh: Sfp phosphopantetheinyl transferase inhibition. Q9F4F7. AID 1490. Potency, µM, for inactives: largest response in the series, negative = inhibition, actives largely listed as inhibitors. Biochemical Sfp PPTase activity, qHTS. 3.5% of 310,000 active;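 also: the enzyme is Sfp with the accession as filed and its product quenches rhodamine fluorescence; potency is read from the fitted curve at half-maximal effect; 0% = enzyme reaction without inhibitor and -100% = no enzyme wells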
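Fluorescence-quenching assay with 15 nM Sfp, 5 uM rhodamine-CoA and 12.5 uM BHQ-2-labelled ybbR peptide in pH 7.6 Hepes/MgCl2 buffer. Enzyme was pre-incubated with compound for 15 min at room temperature. Rate was taken from the 30-min fluorescence change (525/598 nm).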
ELG1 DNA repair: blocks ELG1-dependent DNA repair in HEK293T cells; HEK293T ELG1-luciferase reporter, luminescence, 16 h; DNA damage induced by 5-fluorouridine; Potency, µM (highest dose often 46.1 µM), without a hit: top-dose activity change, negative = inhibition, hits mostly inhibitors; 2.3% of 330,000 active; AID 504467; also: potency is read from the fitted curve at half-maximal effect; nearly all actives have a fitted effect of over 55% in size
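Overnight (16 hr) co-exposure of 2,000 cells/well to 5-fluorouridine and compound at 37 °C preceded detection. Luciferase was quantified via ONE-Glo luminescence; loss of signal denotes inhibition.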
FBPA coupling cs: counter-screen for Giardia aldolase inhibitors: coupling enzyme system | 0.67% of 290,000 active | activity change, negative = inhibition, % at 58.2 µM, hits read low | coupling enzyme system counterscreen, AmpLite Red fluorescence; in the data active = activity change below about -30%
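Counterscreen of the coupled detection system alone, without aldolase: glyceraldehyde-3-phosphate coupling enzymes plus AmpLite Red readout. Compounds at 57.5 uM final, 10 min RT preincubation, 20 min RT reaction, fluorescence 525/598 nm.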
Giardia killer: Giardia lamblia killing; Giardia lamblia trophozoite viability; activity change, % at 7.66 µM, hits read low; 0.15% of 340,000 active; in the data active = activity change below about -80%; inconclusive = between about -30% and that limit;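 also: parasites exposed to compound for two days anaerobically before the ATP read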
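Compounds were tested on trophozoites seeded at 100 cells/well and held 48 hrs at 37 deg C anaerobically. An ATP-based luminescent kit measured the remaining live cells.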
* marks the source's active call; other numbers are inactive results; ? = inconclusive; . = not tested or not shown; ! = not active in a repeat. An excerpt weighted towards active compounds, which were near 5.5% of everything screened. Unless noted, calls follow the shape of the dose curve; as a rule, active = well fitted curve in the direction sought with a large enough effect; inconclusive = small, poorly fitted or top-dose-only effect, or another doubt; inactive = no such curve, though single readings can be large; an effect the other way counts as inactive or inconclusive. Unless noted, % is scaled to controls: 0 for no effect and ±100 for the full control effect.

SMILES	Sfp PPTase inh	ELG1 DNA repair	FBPA coupling cs	Giardia killer
Cc1cc2nc(CS)[nH]c2cc1C	40µM*	21%	-1	-30
O=C(O)CNC(=O)/C(=C/c1ccco1)NC(=O)/C=C/c1ccccc1	56µM*	0%	-18	-1
O=C(NN=Cc1ccccc1C(=O)O)c1ccc(NS(=O)(=O)c2cccs2)cc1	.	27%	.	-3
O=C(/C=C/c1ccccc1[N+](=O)[O-])Oc1ccccc1	-6%	8%	0	.
Cc1ccc(/C=C2/C(=O)c3ccc(C(=O)O)cc3C2=O)o1	13µM*	10%	-10	-5
CCOC(=O)CSC1=C(C#N)C(c2ccccc2C)C2=C(CCCC2=O)N1 (stereo not given)	14µM*	-2%	0	2
COc1ccc2[nH]c(=O)c(CN(C3CCCCC3)C(c3nnnn3Cc3ccco3)C(C)C)cc2c1 (stereo not given)	3.2µM*	?	0	11
COc1ccc(CCNC(=O)C2CCCN(c3nc4ccccc4s3)C2)cc1OC (stereo not given)	12%	18µM*	5	-1
O=C1C=CC(=O)N1CCNc1ncc(C(F)(F)F)cc1Cl	7.1µM*	?	5	-2
C=C1C(=O)C=C2CN(C(=O)c3ccccc3)[C@@](Cc3ccc(F)cc3)(C(=O)OC)[C@@H]12	10µM*	2.9µM*	-1	?
N#Cc1c(N)oc(-c2ccco2)c1-c1ccco1	32µM*	26%	-9	21
Cc1c(NC(=O)/C(C#N)=C/c2ccc(-c3ccc(Cl)cc3)o2)c(=O)n(-c2ccccc2)n1C	?	16µM*	2	1
CC/C=C\C/C=C\C/C=C\CCCCCCCC(=O)O	79µM*!	6%	2	5
CN(Cc1cccs1)C(=O)Cn1cnc2ccccc2c1=O	18%	4%	-2	-7
CCOc1ccc(C(C)=O)cc1COC(=O)c1ccc2c(c1)NC(=O)CS2	.	16µM*	.	14
Cc1ccc(-c2ccc(/C=N/N=C3/NC(=O)C(CC(=O)O)S3)o2)c([N+](=O)[O-])c1 (stereo not given)	20µM*	-4%	-6	-9
CCn1c(C)nc2cc(-c3nc4n(n3)Cc3ccccc3-4)ccc21	27%	?	-15	-105*
COc1ccc(-n2c(C)cc(C3=NNC(=NC4CC4)SC3)c2C)cc1	-108%	?	-7	5
COc1ccc2c(c1)C(c1cccs1)=NNC(c1ccncc1)=N2	-5%	?	4	-30
CCN(CC)S(=O)(=O)c1ccc2oc(SCC(=O)Nc3cc(C)on3)nc2c1	.	10µM*	.	4
CCc1nc2ccc(C(=O)NCc3ccc(C)o3)cc2nc1CC	5%	-7%	.	1
CCN(CC)c1ccc(NC2CC(=O)N(CCc3ccc(OC)cc3)C2=O)cc1 (stereo not given)	32µM*	-1%	-25	2
CN(C)/C=C(\C#N)S(=O)(=O)c1ccccc1	27%	-11%	0	-3
Cc1c(N2C(=O)/C(=C\C3CC=CCC3)SC2=S)c(=O)n(-c2ccccc2)n1C (stereo not given)	50µM*	4%	0	-21
Cc1ccc(NC(=O)CN(C)CC(=O)Nc2c(C)cccc2C)c(Br)c1	2%	7.3µM*	0	-14
SMILES	Sfp PPTase inh	ELG1 DNA repair	FBPA coupling cs	Giardia killer
CCCc1cc(C(=O)Nc2sc(C)c(C)c2C(=O)OCC)no1	16µM*	3%	0	-12
COc1ccc(C2CC(C(F)(F)F)n3nc(C(=O)NCc4cn(C)nc4C)c(Cl)c3N2)cc1 (stereo not given)	-3%	23µM*	5	-8
COCCCNC(=S)N1CCN(c2nc(C)nc3sc4c(c23)CCCC4)CC1	-7%	21µM*	-1	0
Cc1ccc(C)c(N2CCN(CCCNC(=O)Cn3c(=O)c4cccn4c4cccnc43)CC2)c1	16%	1%	-1	0
Cn1c(COc2ccc(Br)cc2)nnc1SC1CCc2ccccc2C1=O (stereo not given)	50µM*	?	-57*	-3
COc1ccc(CNc2ncnc3ccc(-c4cccc(NS(C)(=O)=O)c4)cc23)c(OC)c1	3%	.	1	.
CCOC(=O)C1CCCN(C(=O)c2cccc(S(=O)(=O)N(C)c3ccc(C)cc3)c2)C1 (stereo not given)	.	0%	.	0
CC(Oc1ccc(Br)cc1)C(=O)Nc1nc(-c2ccccn2)cs1 (stereo not given)	40µM*	?	.	-4
O=S1(=O)C=C(Sc2nc3cc(Cl)ccc3o2)c2ccccc21	?	21µM*	-1	-10
CC1CCc2c(sc(NC(=O)CSc3nc(N)cc(=O)[nH]3)c2C(N)=O)C1 (stereo not given)	.	-9%	.	-15
CCOC(=O)c1cc(-c2ccccc2)nn1-c1ccccn1	0%	0%	-34*	3
O=C(CN1CCC(NC(=O)Nc2ccc(F)cc2)CC1)Nc1ccccc1[N+](=O)[O-]	9%	18µM*	0	7
COc1cc(CN(C)c2ncnc3sccc23)ccc1OC(F)F	-1%	?	0	-19
CC(C)CNS(=O)(=O)c1ccc(CCC(=O)Nc2cc(Cl)ccc2Oc2ccccc2)cc1	18%	0%	-3	8
Oc1c(C(Nc2ccccn2)c2ccccn2)ccc2cccnc12 (stereo not given)	11%	?	3	15
Cc1ccc2oc3c(c(=O)c2c1)C(c1ccc(F)cc1)N(CCCN1CCOCC1)C3=O (stereo not given)	?	0%	3	.
Cc1ccc(Nc2nc(CSc3nnc(-c4ccncc4)n3C)cs2)cc1	40µM*	?	3	?
C[C@H]([C@H](O)c1ccccc1)N(C)C(=O)CN	-7%	-8%	2	7
Cc1ccc(CC(=O)Nc2cccc([N+](=O)[O-])c2)cc1	8%	-21%	1	5
COc1ccccc1-c1n[nH]c(=S)n1-c1ccccc1	-13%	9%	3	-8
Cc1cc(NC(=O)CSc2nc(-c3ccco3)cc(C(F)(F)F)n2)n(-c2ccccc2)n1	?	?	-1	-16
Cc1nnc(N2CCCC(C(=O)Nc3cc(F)ccc3F)C2)c2nn(-c3ccccc3)c(C)c12 (stereo not given)	1%	?	.	-13
CN1C(=O)C2(c3ccccc31)C1CCCC=C1C(C#N)=C(N)C2(C#N)C#N (stereo not given)	13µM*	1%	0	-3
CCOC(=O)c1csc(N/N=C2\CCCc3ccccc32)n1	79µM*	-2%	-3	-2
N#CCSc1nc2cc(C(=O)N3CCCC3)ccc2c(=O)n1Cc1ccccc1	-4%	?	4	9
COc1ccccc1Nc1nc(NCC(C)C)nc(N)c1[N+](=O)[O-]	-11%	8.2µM*	2	22
O=C(O)CCC/C=C\C[C@H]1C(=O)C[C@@H](O)[C@@H]1/C=C/[C@@H](O)CCc1ccccc1	6%	.	1	.
N#Cc1c(NC(=O)c2ccc(Cn3cc(Br)cn3)o2)sc2c1CCCCC2	?	-8%	9	-26
Cn1nc(C(F)(F)F)c(C#N)c1N1CCN(c2ccccn2)CC1	-9%	?	0	36
